Assay results from PubChem BioAssay (Tox21).
Records with an inconclusive call do not appear. The source made the active and inactive calls. Unless noted, calls follow the shape of the dose curve; as a rule, active = well fitted curve in the direction sought with a large enough effect in the repeat runs; inconclusive = weak or mixed curves; inactive = no such curve, though single readings can be large; an effect the other way counts as inactive or inconclusive.

How the values were obtained:
[1] = molecular target: Progesterone receptor (Homo sapiens) (UniProt P06401); experiment: qHTS assay to identify small molecule agonists of the progesterone receptor (PR) signaling pathway (AID 1346784; calls by dose curve; also: nearly all actives have a fitted effect of over 30% in size)
Chain of Progesterone receptor (Homo sapiens) (P06401 whole entry, looked up): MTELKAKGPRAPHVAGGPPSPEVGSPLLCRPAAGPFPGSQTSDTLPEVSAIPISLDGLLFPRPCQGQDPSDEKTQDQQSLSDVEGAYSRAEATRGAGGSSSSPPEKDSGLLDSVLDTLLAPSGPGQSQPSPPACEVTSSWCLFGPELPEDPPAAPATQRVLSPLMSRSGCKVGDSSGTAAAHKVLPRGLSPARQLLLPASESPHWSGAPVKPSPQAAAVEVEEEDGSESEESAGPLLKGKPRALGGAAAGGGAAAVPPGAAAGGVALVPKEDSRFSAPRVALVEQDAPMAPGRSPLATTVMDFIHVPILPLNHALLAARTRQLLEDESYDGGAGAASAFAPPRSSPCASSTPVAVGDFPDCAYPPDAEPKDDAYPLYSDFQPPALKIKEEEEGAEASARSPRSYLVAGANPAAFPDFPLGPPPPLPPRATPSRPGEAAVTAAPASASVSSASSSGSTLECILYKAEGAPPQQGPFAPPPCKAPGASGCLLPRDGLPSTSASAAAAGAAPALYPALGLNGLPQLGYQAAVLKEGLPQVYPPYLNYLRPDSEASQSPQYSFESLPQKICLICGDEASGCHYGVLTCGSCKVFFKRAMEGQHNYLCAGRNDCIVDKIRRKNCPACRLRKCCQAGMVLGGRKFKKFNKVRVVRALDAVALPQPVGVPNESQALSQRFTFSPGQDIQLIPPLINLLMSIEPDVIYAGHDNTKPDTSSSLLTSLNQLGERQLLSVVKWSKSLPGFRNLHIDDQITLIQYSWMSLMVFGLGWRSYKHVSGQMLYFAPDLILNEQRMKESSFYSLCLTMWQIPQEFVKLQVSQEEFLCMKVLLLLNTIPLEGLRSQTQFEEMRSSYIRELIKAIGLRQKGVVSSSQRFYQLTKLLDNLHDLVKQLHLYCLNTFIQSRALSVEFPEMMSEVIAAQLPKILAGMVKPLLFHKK
Method in brief: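 PR-UAS-bla HEK 293T cells carrying a UAS-driven beta-lactamase reporter were seeded in medium with 2% charcoal-stripped FBS, preincubated 6 hr at 37C, then exposed to compounds in DMSO for 16 hr; agonism was read by LiveBLAzer B/G FRET fluorescence.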

[2] = molecular target: Progesterone receptor (Homo sapiens) (UniProt P06401); experiment: qHTS assay to identify small molecule antagonists of the progesterone receptor (PR) signaling pathway (AID 1346795; active = well fitted inhibition curve with a large enough effect in the signal ratio in the repeat runs, not every such curve was filed as active; the % refers to the signal ratio; also: potency is read from the fitted curve at half-maximal effect)
Method in brief: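 PR-UAS-bla HEK293T cells carrying a UAS-driven beta-lactamase reporter were plated in medium with 2% charcoal-stripped FBS and rested 6 hr at 37C. Compounds were added with 1 nM R5020 (final) for 16 hr, then FRET substrate loaded 2 hr at room temperature.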

[3] = qHTS assay to identify small molecule antagonists of the progesterone receptor (PR) signaling pathway - cell viability counter screen (AID 1346798); also: series mostly up to about 92 µM; nearly all actives have a fitted effect of over 50% in size
Method in brief: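 PR-UAS-bla HEK293T cells in medium with 2% charcoal-stripped FBS were treated with compounds plus R5020 for 16 hr at 37C. Cell viability was then read by CellTiter-Glo luminescence after 30 min at room temperature in the same wells.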

[4] = qHTS assay to identify small molecule agonists of the progesterone receptor (PR) signaling pathway - cell viability counter screen (AID 1346799; calls by dose curve; also: nearly all actives have a fitted effect of over 45% in size)
Method in brief: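 PR-UAS-bla HEK293T cells, 3,000 per well in medium with 2% charcoal-stripped FBS, were preincubated 6 hr at 37C, then exposed to compounds for 16 hr; viability was read as CellTiter-Glo luminescence after 30 min at room temperature.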

[5] = qHTS assay to identify small molecule antagonists of the TGF-beta/Smad signaling pathway - cell viability counter screen (AID 1346824); also: nearly all actives have a fitted effect of over 50% in size
Method in brief: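 SBE-bla HEK 293T cells were plated overnight at 37 C, then given compounds in DMSO plus TGF-beta1 (added as 0.25 ng/mL solution) for 5 hr. After the bla read, CellTiter-Glo was added to the same wells and luminescence read after 30 min at room temperature.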

[6] = qHTS assay to identify small molecule agonists of the TGF-beta/Smad signaling pathway - cell viability counter screen (AID 1346829); also: top concentration of the series differs between compounds; nearly all actives have a fitted effect of over 45% in size
Method in brief: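 Here the cytotoxicity of library compounds is measured in SBE-bla HEK 293T cells treated for 5 hr, using CellTiter-Glo added to wells already read for the beta-lactamase reporter.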

[7] = qHTS assay to identify small molecule agonists of the TGF-beta/Smad signaling pathway (AID 1346859; active = well fitted activation curve with a large enough effect in the signal ratio in the repeat runs, not every such curve was filed as active; the % refers to the signal ratio; also: series mostly up to about 77 µM)
Method in brief: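 HEK 293T cells stably carrying a beta-lactamase reporter driven by the Smad binding element were seeded overnight, exposed to DMSO-dissolved compounds for 5 hr at 37 C, 5% CO2, then loaded with FRET substrate for 2 hr at room temperature.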

[8] = molecular target: Thyrotropin-releasing hormone receptor (Homo sapiens) (UniProt P34981); experiment: qHTS assay to identify small molecule antagonists of the thyrotropin-releasing hormone receptor (TRHR) signaling pathway (AID 1346877; active = well fitted inhibition curve with a large enough effect in the repeat runs, not every such curve was filed as active; also: series mostly up to about 51 µM)
Chain of Thyrotropin-releasing hormone receptor (Homo sapiens) (P34981 whole entry, looked up): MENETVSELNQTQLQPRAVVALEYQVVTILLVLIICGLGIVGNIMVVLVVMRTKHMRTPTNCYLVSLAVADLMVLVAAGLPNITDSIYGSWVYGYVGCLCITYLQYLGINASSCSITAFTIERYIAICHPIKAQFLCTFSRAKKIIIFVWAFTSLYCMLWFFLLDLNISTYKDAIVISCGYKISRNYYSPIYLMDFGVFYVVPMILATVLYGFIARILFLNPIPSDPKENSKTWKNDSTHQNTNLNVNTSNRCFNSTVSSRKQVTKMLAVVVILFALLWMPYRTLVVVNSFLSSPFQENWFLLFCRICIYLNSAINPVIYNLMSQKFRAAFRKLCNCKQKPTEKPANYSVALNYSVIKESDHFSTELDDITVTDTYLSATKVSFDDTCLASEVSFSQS
Method in brief: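 Cells (TRHR-HEK293) are plated and kept 18 h at 37 °C/5% CO2. A calcium-sensitive dye is added for 2 h, compound follows for 5 min at room temperature, and TRH is then given at 1 nM final.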

[9] = molecular target: Thyrotropin-releasing hormone receptor (Homo sapiens) (UniProt P34981); experiment: qHTS assay to identify small molecule agonists of the thyrotropin-releasing hormone receptor (TRHR) signaling pathway (AID 1346891; calls by dose curve; also: series mostly up to about 58 µM)
Method in brief: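 TRHR-expressing HEK293 cells were plated 18 h at 37 °C/5% CO2, loaded with calcium dye 2 h at 37 °C, then given compound in DMSO; fluorescence was read kinetically for 3 min at 1 s intervals.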

[10] = Caspase-3/7 induction in HepG2 cells by small molecules, qHTS assay (AID 1346978); also: nearly all actives have a fitted effect of over 15% in size
Method in brief: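 Wild-type HepG2 cells (2,000/well) were settled 5 h at 37 C, 5% CO2, then exposed to compounds in DMSO for 17 h. Caspase-3/7 activity was read by luminescence 30 min after adding Caspase-Glo 3/7 reagent at room temperature.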

[11] = Caspase-3/7 induction in CHO-K1 cells by small molecules, qHTS cell viability counter screen (AID 1346979); also: nearly all actives have a fitted effect of over 35% in size
Method in brief: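 Wild-type CHO-K1 cells were seeded at 1,500 per well, rested 5hr at 37 C, then exposed to compounds in DMSO. After 16hr, CellTiter-Fluor reagent was added and fluorescence read 1hr later as the viability measure.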

[12] = Caspase-3/7 induction in CHO-K1 cells by small molecules, qHTS assay (AID 1346980); also: nearly all actives have a fitted effect of over 15% in size
Method in brief: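 Wild-type cells were seeded at 1,500 per well and settled 5 hr at 37 C, 5% CO2, then exposed to DMSO-dissolved compounds for 17 hr. Caspase-Glo 3/7 reagent was added, and luminescence was read after 30min at room temperature.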

[13] = Caspase-3/7 induction in HepG2 cells by small molecules, qHTS cell viability counter screen (AID 1346981); also: nearly all actives have a fitted effect of over 30% in size; also: potency is read from the fitted curve at half-maximal effect
Method in brief: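 Steps: seed 2,000 HepG2 cells per well; incubate 5 hr at 37 C; pin-add compounds in DMSO; incubate 16 hr; add CellTiter-Fluor; after 1 hr at 37 C and 5% CO2, read fluorescence.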

[14] = molecular target: Nuclear receptor subfamily 1 group I member 2 (Homo sapiens) (UniProt O75469); experiment: Human pregnane X receptor (PXR) small molecule agonists, qHTS assay (AID 1346982); also: nearly all actives have a fitted effect of over 35% in size; also: potency is read from the fitted curve at half-maximal effect
Method in brief: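 Agonist mode qHTS: PXR-Luc HepG2 cells plated 5 hr before DMSO-dissolved compounds were pinned in, cultured 24 hr at 37 C, 5% CO2; ONE-Glo luminescence readout.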

[15] = molecular target: Cytochrome P450 2D6 (Homo sapiens) (UniProt P10635); experiment: Cytochrome P450 Family 2 Subfamily D Member 6 (CYP2D6) small molecule antagonists: luciferase reporter qHTS assay (AID 1671196); also: series mostly up to about 120 µM; nearly all actives have a fitted effect of over 50% in size
Chain of Cytochrome P450 2D6 (Homo sapiens) (P10635 whole entry, looked up): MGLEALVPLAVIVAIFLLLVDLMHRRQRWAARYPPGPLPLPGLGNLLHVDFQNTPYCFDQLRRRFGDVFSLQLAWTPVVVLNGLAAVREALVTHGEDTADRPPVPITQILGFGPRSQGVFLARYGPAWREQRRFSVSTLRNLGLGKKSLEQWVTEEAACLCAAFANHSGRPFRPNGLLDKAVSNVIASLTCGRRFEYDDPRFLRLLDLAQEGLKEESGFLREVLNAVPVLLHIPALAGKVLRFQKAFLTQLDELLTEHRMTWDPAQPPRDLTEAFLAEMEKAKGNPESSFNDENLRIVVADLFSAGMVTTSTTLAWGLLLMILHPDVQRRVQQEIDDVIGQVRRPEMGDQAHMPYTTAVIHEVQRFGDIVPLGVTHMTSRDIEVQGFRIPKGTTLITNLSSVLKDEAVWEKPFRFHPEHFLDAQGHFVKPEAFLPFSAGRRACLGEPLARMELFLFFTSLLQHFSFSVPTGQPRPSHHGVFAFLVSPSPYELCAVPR
Method in brief: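 P450-Glo format: CYP2D6 converts a proluciferin substrate to luciferin in an NADPH-driven reaction lasting 1 h at room temperature. Light output, proportional to CYP2D6 activity, reflects interference by test chemicals.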

[16] = Human pregnane X receptor (PXR) small molecule agonists, qHTS cell viability counter screen (AID 1346977); also: nearly all actives have a fitted effect of over 50% in size; also: potency is read from the fitted curve at half-maximal effect
Method in brief: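 PXR-Luc HepG2 cells in medium with 5% charcoal-stripped FBS were pre-incubated 5hr, then exposed to compounds for 24hr at 37C. Viability was read in the same wells by CellTiter-Fluor fluorescence, reagent added after 23hr with a 1hr incubation.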

[17] = molecular target: Cytochrome P450 2C19 (Homo sapiens) (UniProt P33261); experiment: Cytochrome P450 Family 2 Subfamily C Member 19 (CYP2C19) small molecule antagonists: luciferase reporter qHTS assay (AID 1671197); also: nearly all actives have a fitted effect of over 65% in size; also: potency is read from the fitted curve at half-maximal effect
Chain of Cytochrome P450 2C19 (Homo sapiens) (P33261 whole entry, looked up): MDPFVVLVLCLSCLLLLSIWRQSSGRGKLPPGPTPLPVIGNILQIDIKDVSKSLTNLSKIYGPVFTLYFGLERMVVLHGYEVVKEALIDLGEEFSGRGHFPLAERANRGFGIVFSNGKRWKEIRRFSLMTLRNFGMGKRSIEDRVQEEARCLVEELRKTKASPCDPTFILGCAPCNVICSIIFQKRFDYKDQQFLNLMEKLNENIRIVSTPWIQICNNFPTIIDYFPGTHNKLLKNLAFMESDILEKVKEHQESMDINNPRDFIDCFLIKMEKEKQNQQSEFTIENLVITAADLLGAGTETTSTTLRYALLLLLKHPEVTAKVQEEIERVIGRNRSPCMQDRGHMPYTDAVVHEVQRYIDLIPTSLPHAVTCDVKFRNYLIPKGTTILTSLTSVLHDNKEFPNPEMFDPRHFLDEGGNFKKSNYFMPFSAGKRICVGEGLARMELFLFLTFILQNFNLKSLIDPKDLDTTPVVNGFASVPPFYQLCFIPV
Method in brief: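 Light output is proportional to CYP2C19 activity: proluciferin substrate is converted to luciferin, then detected by a luciferin detection reagent that also stops the 1 h, 37C NADPH-driven reaction. Ketoconazole serves as positive control.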

[18] = molecular target: Nuclear receptor subfamily 1 group I member 2 (Rattus norvegicus) (UniProt Q9R1A7); experiment: Rat pregnane X receptor (rPXR) activation by small molecules, qHTS assay (AID 1346983); settings: rPXR luciferase reporter cells, One-Glo luminescence, 24 h; max activation: hits give high values; also: nearly all actives have a fitted effect of over 20% in size
Chain of Nuclear receptor subfamily 1 group I member 2 (Rattus norvegicus) (Q9R1A7 whole entry, looked up): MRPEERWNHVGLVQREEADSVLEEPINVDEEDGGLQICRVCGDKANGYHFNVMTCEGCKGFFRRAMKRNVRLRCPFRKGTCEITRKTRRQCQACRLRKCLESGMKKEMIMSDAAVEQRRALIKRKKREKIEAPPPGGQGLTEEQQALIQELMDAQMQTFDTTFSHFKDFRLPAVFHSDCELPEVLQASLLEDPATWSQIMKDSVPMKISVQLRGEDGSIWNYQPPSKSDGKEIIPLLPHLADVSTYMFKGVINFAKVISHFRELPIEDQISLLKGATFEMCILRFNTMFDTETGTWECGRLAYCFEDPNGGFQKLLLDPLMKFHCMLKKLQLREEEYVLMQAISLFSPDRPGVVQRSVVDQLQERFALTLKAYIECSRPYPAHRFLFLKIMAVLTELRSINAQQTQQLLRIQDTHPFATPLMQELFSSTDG
Method in brief: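 Cell-based rPXR luciferase reporter assay, 2,000 cells per well, rested 5hr at 37 C before compound addition in DMSO, then 24 hr at 37 C. One-Glo reagent was added and luminescence read after 30 min at room temperature.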

[19] = molecular target: Nuclear receptor subfamily 1 group I member 2 (Homo sapiens) (UniProt O75469); experiment: CYP3A4 induction through human pregnane X receptor (PXR) by small molecules, qHTS assay (AID 1346984); also: nearly all actives have a fitted effect of over 40% in size
Method in brief: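 Steps: seed DPX-2 cells, 5 hr at 37C; pin-transfer compounds; 24 hr at 37C; add Luciferin-IPA (3uM final), 3 hr at 37C; add One-Glo, 30 min RT; read luminescence.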

[20] = molecular target: Nuclear receptor subfamily 1 group I member 2 (Homo sapiens) (UniProt O75469); experiment: Human pregnane X receptor (PXR) activation by small molecules, qHTS assay (AID 1346985); also: nearly all actives have a fitted effect of over 40% in size
Method in brief: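 DPX-2 cells (HepG2 co-transfected with a PXR response element and a CYP3A4-promoter luciferase construct) were seeded at 2,000 per well, rested 5 hr at 37C, then exposed to DMSO-dissolved compounds for 24 hr. Activation was read as luciferase luminescence.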
% is scaled to controls: 0 for no effect and ±100 for the full control effect.

COc1cc(-c2ccc(N=C=O)c(OC)c2)ccc1N=C=O
inactive: Potency [1] | Potency [2] | Potency [3] | Potency [4] | Potency [5] | Potency [6] | Potency [7] | Potency [8] | Potency [9] | Potency [10] | Potency [11] | Potency [12] | Potency [13] | Potency [14] | Potency [15]

CCC(N)(CO)CO
inactive: Potency [1] | Potency [2] | Potency [3] | Potency [4] | Potency [5] | Potency [6] | Potency [7] | Potency [8] | Potency [16] | Potency [10] | Potency [11] | Potency [12] | Potency [13] | Potency [14] | Potency [15] | Potency [17]

CCCC(C)c1ccccc1O (stereo not given)
inactive: Potency [1] | Potency [2] | Potency [3] | Potency [4] | Potency [5] | Potency [6] | Potency [7] | Potency [8] | Potency [9] | Potency [16] | Potency [12] | Potency [13] | Potency [15] | Potency [17]

Nc1ccc2cc(S(=O)(=O)O)cc(O)c2c1N=Nc1ccccc1C(F)(F)F
inactive: Potency [1] | Potency [2] | Potency [3] | Potency [4] | Potency [6] | Potency [7] | Potency [8] | Potency [9] | Potency [10] | Potency [12] | Potency [15]
active: Potency [16] 61.1 µM | Potency [13] 54.5 µM | Potency [17] 79.6 µM

CN(C)[C@@H]1C(=O)C(C(N)=O)=C(O)[C@@]2(O)C(=O)C3=C(O)c4c(O)ccc(Cl)c4[C@@H](O)[C@H]3C[C@@H]12
inactive: Potency [1] | Potency [2] | Potency [3] | Potency [4] | Potency [5] | Potency [6] | Potency [8] | Potency [9] | Potency [16] | Potency [10] | Potency [11] | Potency [12] | Potency [13] | Potency [14] | max activation [18] -0.517% | Potency [19] | Potency [20] | Potency [15]

O=C(Oc1ccccc1)c1ccccc1C(=O)Oc1ccccc1
inactive: Potency [1] | Potency [3] | Potency [5] | Potency [6] | Potency [7] | Potency [8] | Potency [9] | Potency [10] | Potency [12] | Potency [13] | Potency [15]
active: Potency [2] 24.3 µM | Potency [17] 15.9 µM

CSc1ccc(C(=O)c2[nH]c(=O)[nH]c2C)cc1
inactive: Potency [1] | Potency [2] | Potency [3] | Potency [5] | Potency [6] | Potency [7] | Potency [16] | Potency [10] | Potency [11] | Potency [12] | Potency [13] | Potency [14] | Potency [15]

CCc1oc2ccccc2c1C(=O)c1cc(Br)c(O)c(Br)c1
active: Potency [2] 23.7 µM
inactive: Potency [1] | Potency [5] | Potency [6] | Potency [7] | Potency [8] | Potency [9] | Potency [10] | Potency [11] | Potency [12] | Potency [13] | max activation [18] -3.61% | Potency [15] | Potency [17]

NNC(=O)c1cccc(C(=O)NN)c1
inactive: Potency [1] | Potency [2] | Potency [4] | Potency [5] | Potency [6] | Potency [7] | Potency [8] | Potency [9] | Potency [16] | Potency [10] | Potency [12] | Potency [13] | Potency [17]

Cc1cccc(N(C)C(=S)Oc2ccc3c(c2)C2CCC3C2)c1 (stereo not given)
inactive: Potency [1] | Potency [4] | Potency [5] | Potency [6] | Potency [7] | Potency [8] | Potency [9] | Potency [16] | Potency [10] | Potency [12] | Potency [13]
active: Potency [2] 15 µM | Potency [14] 11.9 µM | Potency [17] 1.74 µM

Cc1onc(-c2c(Cl)cccc2Cl)c1C(=O)N[C@@H]1C(=O)N2[C@@H]1SC(C)(C)[C@@H]2C(=O)O
inactive: Potency [1] | Potency [2] | Potency [5] | Potency [6] | Potency [7] | Potency [8] | Potency [9] | Potency [16] | Potency [10] | Potency [11] | Potency [12] | Potency [13] | Potency [14]

O=c1cccccc1O
active: Potency [14] 69.9 µM
inactive: Potency [1] | Potency [2] | Potency [3] | Potency [6] | Potency [7] | Potency [9] | Potency [10] | Potency [12] | Potency [13] | Potency [15] | Potency [17]

COc1ccc(-c2ccc3cc(C(=O)O)ccc3c2)cc1C12CC3CC(CC(C3)C1)C2
inactive: Potency [1] | Potency [2] | Potency [3] | Potency [7] | Potency [8] | Potency [9] | Potency [16] | Potency [10] | Potency [12] | Potency [13] | Potency [14] | max activation [18] -8.07% | Potency [19] | Potency [20] | Potency [17]

Nc1c(Cl)cc(Cl)cc1Cl
inactive: Potency [1] | Potency [2] | Potency [4] | Potency [5] | Potency [6] | Potency [7] | Potency [8] | Potency [9] | Potency [16] | Potency [10] | Potency [11] | Potency [12] | Potency [13] | Potency [14] | Potency [15] | Potency [17]

NC(=O)CC[C@@H]1NC(=O)[C@H](Cc2ccccc2)NC(=O)[C@H](Cc2ccc(O)cc2)NC(=O)CCSSC[C@@H](C(=O)N2CCC[C@H]2C(=O)N[C@@H](CCCN=C(N)N)C(=O)NCC(N)=O)NC(=O)[C@H](CC(N)=O)NC1=O
inactive: Potency [1] | Potency [2] | Potency [4] | Potency [5] | Potency [6] | Potency [7] | Potency [10] | Potency [11] | Potency [12] | Potency [13] | max activation [18] -2.21% | Potency [19] | Potency [20] | Potency [15] | Potency [17]
